Experimental data reported in PubChem BioAssay (NCATS).
Inconclusive results are not listed. The source made the active and inactive calls. Unless noted, calls come from the whole dose curve; as a rule, active = well fitted curve in either direction with a large enough effect (not every such curve was filed as active); inconclusive = small, poorly fitted or top-dose-only effect, or another doubt; inactive = flat fitted curve, though single readings scatter.

Legend:
[1] = biological target: Lysosomal acid glucosylceramidase (Homo sapiens) (UniProt P04062); assay: Glucocerebrosidase-p2 (AID 348; in the data active = potency below about 10 µM; note: potency is the fitted concentration of half-maximal effect); conditions: purified GBA, blue fluorogenic substrate, 40 min
How it was run: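 Compounds titrated from 0.6 nM upwards against 0.2 nM enzyme in pH 5.9 citric acid/KH2PO4, taurocholate, tween-20; blue fluorogenic substrate 80 uM, 40 min room temperature, stopped and read Ex 365/Em 440 for AC50.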

[2] = AP1 Signaling Pathway (AID 357); conditions: ME-180 AP-1-bla reporter, EGF-induced, beta-lactamase ratio, 5 h; at 7.69 µM (top of the series) unless noted; note: % is set by controls: 0 for no effect and ±100 for the full control effect
How it was run: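 Titration-series screen for positive or negative modulators of EC50 EGF-induced signaling in ME-180 cells carrying an AP-1-driven beta-lactamase reporter. After 5 hours at 37 degrees Celsius, CCF4 460nm/530nm emission ratio gave %Activity; AC50 values derived.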

[3] = NFAT Signaling Pathway (AID 444); conditions: Jurkat NFAT-bla M1, carbachol, beta-lactamase ratio, 5 h; at 7.69 µM (top of the series) unless noted;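 note: carbachol stimulus at about its EC50 of 1 µM final; % is set by controls: 0 for no effect and ±100 for the full control effect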
How it was run: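 Jurkat cells carrying an NFAT-driven β-lactamase reporter and co-transfected muscarinic M1 receptor were treated with compound plus carbachol (1 uM final, an EC50 level) for 5 h at 37 °C. CCF4 loading followed for 1 h at RT; 460/530 nm ratio gave %activity.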

[4] = Stat Signaling Pathway (AID 446); conditions: ME-180 SIE beta-lactamase reporter, IL-6 stimulated, 5 h; at 7.69 µM (top of the series) unless noted;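 note: ME-180 cervical cancer cells given 40 pM IL-6 alongside compound; SIE-controlled beta-lactamase reporter measured as 460/530 nm FRET emission ratio; % is set by controls: 0 for no effect and ±100 for the full control effect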
How it was run: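 Screening format detects activators and inhibitors alike: ME-180 SIE-bla cells stimulated at 40 pM IL-6 for 5 hrs with compound, then dual-emission beta-lactamase read at 405 nm excitation.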

[5] = biological target: Glucocorticoid receptor (Homo sapiens) (UniProt P04150); assay: GR-EFC Redistribution (AID 451; calls by dose curve; note: potency is the fitted concentration of half-maximal effect); conditions: CHO-K1 GR-EFC translocation, beta-gal luminescence, 2 h
How it was run: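 CHO-K1 cells stably expressing nuclear-localized β-gal enzyme acceptor and GR fused C-terminally to the enzyme donor fragment; ligand-driven nuclear translocation restores β-gal by complementation. Compounds titrated up to 46 uM final, 2 h at 37 °C; luminescence read.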

[6] = biological target: Mitogen-activated protein kinase 10 (Mus musculus) (UniProt Q61831); assay: JNK3 AlphaScreen Assay (AID 530); conditions: JNK3 lysate, c-Jun phosphorylation; series mostly up to 57.1 µM;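 note: kinase came from lysate of stimulated human HepG2 cells; signal reports phosphorylation of biotinylated GST-cJun 1-79 at Ser73 with 10 µM ATP; % is set by controls: 0 for no effect and ±100 for the full control effect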
How it was run: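 Inhibitors reduce antibody binding to phosphorylated biotin-cJun, lowering AlphaScreen luminescence. Lysates from HepG2 cells pre-activated by IL-1beta plus TNF-alpha supplied JNK3; compounds were titrated.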

[7] = biological target: 3',5'-cyclic-AMP phosphodiesterase 4B (Homo sapiens) (UniProt Q07343); assay: qHTS Assay for Inhibitors of PDE-IV (AID 607; active = well fitted activation curve with a large enough effect in the main read-out, with a control signal flat, not every such curve was filed as active; note: % of control where 0% means no effect); conditions: HEK293 ACTOne CNG channel cells, membrane potential fluorescence; series mostly up to 22.9 µM
How it was run: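 The readout is membrane depolarisation from a cAMP-sensing CNG channel, detected with a potential dye at ex 535/em 590. Cells were HEK293-derived (endogenous PDE-IV) at 1000 cells/well, titrated up to 22.9 uM final.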

[8] = qHTS Assay for Lipid Storage Modulators (AID 1519; calls by dose curve); conditions: Drosophila S3 cells, BODIPY lipid droplet/cell ratio, laser cytometry, cells loaded with oleic acid; for activity change, negative = inhibition: at 57.5 µM (top of the series)
How it was run: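 Cells seeded at 5,000 per well were treated with compounds over a concentration series and loaded with oleic acid (400 uM, as added). Lipid droplet fluorescence (488 nm excitation, 500-530 nm channel) was read by laser-scanning cytometry and normalized to 20 uM Triacsin C.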

[9] = Primary qHTS for small molecule stabilizers of the endoplasmic reticulum resident proteome: Secreted ER Calcium Modulated Protein (SERCaMP) assay (AID 1508630; active = well fitted curve in the direction sought with a large enough effect; an effect the other way counts as inactive or inconclusive; note: % is set by controls: 0 for no effect and ±100 for the full control effect); conditions: SH-SY5Y GLuc-SERCaMP (Gaussia luciferase released on ER calcium loss) secretion, thapsigargin, luminescence; series mostly up to 38.4 µM
How it was run: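 GLuc-SERCaMP-expressing SH-SY5Y cells, pretreated 16 h with compound, are challenged with thapsigargin to empty ER calcium stores; after 4 h, coelenterazine is added directly to the medium and luminescence is imaged.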

[10] = biological target: Cytochrome P450 1A2 (Homo sapiens) (UniProt P05177); assay: p450-cyp1a2 (AID 410; calls by dose curve;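 note: -100% = full effect of reference inhibitor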); conditions: recombinant CYP1A2, luciferin-ME demethylation, luminescence; series mostly up to 57 µM
How it was run: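 Luminescent readout of luciferin formed from Luciferin-ME by human CYP1A2; data normalized against complete inhibition by 57 uM furafylline. Enzyme 20nM, substrate 100uM at Km, 100mM KPO4 buffer, 60 min reaction at room temperature.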

[11] = biological target: Cytochrome P450 3A4 (Homo sapiens) (UniProt P08684); assay: qHTS Assay for Activators of Cytochrome P450 3A4 (AID 885; active = well fitted curve in the direction sought with a large enough effect; an effect the other way counts as inactive or inconclusive; note: nearly all actives have a fitted effect of over 65% in size); conditions: recombinant CYP3A4, Luciferin-PPXE luminescence, 60 min; series mostly up to 57.1 µM
How it was run: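 Steps: enzyme/substrate mix dispensed; compound added, 10 min RT; NADPH regeneration solution added, 60 min RT; luciferin detection buffer stops reaction; 20 min later luminescence measured.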

[12] = qHTS Assay for Identification of Small Molecule Agonists for Hypoxia Response Element Signaling Pathway (AID 914; active = well fitted activation curve with a large enough effect in the signal ratio, with a control signal flat, not every such curve was filed as active; the % refers to the signal ratio; note: % of control where 0% means no effect); conditions: ME-180 (cervical carcinoma) HRE-bla reporter, beta-lactamase ratio, CoCl2, 17 h; activation: stronger effect = higher value
How it was run: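 Cells were plated overnight, pin-dosed with compound in a titration series, co-stimulated with EC50 CoCl2 and incubated 17 hours at 37 degrees Celsius. CCF4 substrate was then loaded, and AC50 values came from the 460nm/530nm ratio.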

[13] = biological target: Glucocorticoid receptor (Homo sapiens) (UniProt P04150); assay: GR-GFP Redistribution (AID 450;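 active = compounds whose dose series gives a full or clear partial fitted curve of increased nuclear translocation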; note: potency is the fitted concentration of half-maximal effect); conditions: U2OS GR-GFP nuclear translocation, laser cytometry, 2 h
[14] = Confirmation and Secondary Assay for Modulators of Hemoglobin Beta Chain Splicing at IVS2 654 locus (AID 910; active = well fitted curve in the direction sought with a large enough effect; an effect the other way counts as inactive or inconclusive;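 note: per-well total GFP intensity by laser scanning cytometry after 2-day treatment; % of control where 0% means no effect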); conditions: HeLa EGFP-654 splicing reporter, GFP fluorescence, 48 h; series mostly up to 38.3 µM
How it was run: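 HeLa cells stably carrying EGFP interrupted by mutant beta-globin IVS2-654 intron (CMV-driven) were treated with compound for 2 days at 37C; corrected splicing was scored as total peak GFP intensity per well (488 nm excitation, 500-520 nm emission).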

[15] = Confirmation and Secondary Assay for Modulators of Hemoglobin Beta Chain Splicing at IVS2 705 locus (AID 930; active = well fitted curve in the direction sought with a large enough effect; an effect the other way counts as inactive or inconclusive;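 note: HeLa cells stably expressing the EGFP-705 splicing reporter; GFP fluorescence per well restored by corrected splicing of the IVS2-705 intron in EGFP; % of control where 0% means no effect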); conditions: HeLa EGFP-705 splicing reporter, GFP fluorescence, 48 h; series mostly up to 38.3 µM
How it was run: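 Splice-correction reporter: EGFP cDNA split by beta-globin intron 2 bearing the 705 mutation, stably in HeLa. Compound incubation 2 days, 37C; fluorescent objects 5-250 µm summed per well.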

[16] = biological target: Ubiquitin carboxyl-terminal hydrolase 1 (Homo sapiens) (UniProt O94782); assay: Inhibitors of USP1/UAF1: Pilot qHTS (AID 504865; active = well fitted curve in the direction sought with a large enough effect; an effect the other way counts as inactive or inconclusive;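 note: rhodamine fluorescence freed from ubiquitin-rhodamine substrate followed over time; top concentration of the series differs between compounds; % is set by controls: 0 for no effect and ±100 for the full control effect; nearly all actives have a fitted effect of over 35% in size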); conditions: purified USP1/UAF1, Ub-rhodamine cleavage fluorescence; series mostly up to 54.9 µM
How it was run: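 1nM USP1/UAF1 + cpd, 15 min RT; start w/ Ub-Rho 150nM final; kinetic FL 480/540 nm, 6 reads q60 s. Buffer 50mM HEPES pH 7.8, 0.5mM EDTA, 1mM TCEP, 0.01% Tween-20, 0.1 mg/ml BSA.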

[17] = measured here: cell count channel max response
[18] = measured here: lipid channel max response

Chain of Glucocorticoid receptor (Homo sapiens) (P04150 whole entry, looked up, the tested form may be a part): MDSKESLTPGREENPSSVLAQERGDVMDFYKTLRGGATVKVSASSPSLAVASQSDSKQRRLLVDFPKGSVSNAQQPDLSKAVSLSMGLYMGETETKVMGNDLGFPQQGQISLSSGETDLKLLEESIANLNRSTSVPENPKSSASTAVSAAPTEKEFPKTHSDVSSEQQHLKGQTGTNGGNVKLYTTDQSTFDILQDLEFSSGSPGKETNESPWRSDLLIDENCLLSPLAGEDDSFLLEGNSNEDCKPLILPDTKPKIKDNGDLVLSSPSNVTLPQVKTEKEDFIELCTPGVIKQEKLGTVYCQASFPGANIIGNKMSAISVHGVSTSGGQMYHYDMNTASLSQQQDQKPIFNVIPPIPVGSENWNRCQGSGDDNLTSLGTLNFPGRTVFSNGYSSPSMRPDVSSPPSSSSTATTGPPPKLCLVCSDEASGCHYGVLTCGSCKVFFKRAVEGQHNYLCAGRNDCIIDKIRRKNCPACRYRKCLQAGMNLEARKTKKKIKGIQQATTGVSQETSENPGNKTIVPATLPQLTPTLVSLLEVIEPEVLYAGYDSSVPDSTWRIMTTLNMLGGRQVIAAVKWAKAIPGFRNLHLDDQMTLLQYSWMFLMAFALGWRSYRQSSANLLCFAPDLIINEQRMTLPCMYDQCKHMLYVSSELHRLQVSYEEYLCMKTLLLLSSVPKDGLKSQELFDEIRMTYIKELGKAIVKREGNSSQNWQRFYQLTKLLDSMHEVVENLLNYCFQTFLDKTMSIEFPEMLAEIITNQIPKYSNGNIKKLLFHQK
Chain of Cytochrome P450 1A2 (Homo sapiens) (P05177 whole entry, looked up): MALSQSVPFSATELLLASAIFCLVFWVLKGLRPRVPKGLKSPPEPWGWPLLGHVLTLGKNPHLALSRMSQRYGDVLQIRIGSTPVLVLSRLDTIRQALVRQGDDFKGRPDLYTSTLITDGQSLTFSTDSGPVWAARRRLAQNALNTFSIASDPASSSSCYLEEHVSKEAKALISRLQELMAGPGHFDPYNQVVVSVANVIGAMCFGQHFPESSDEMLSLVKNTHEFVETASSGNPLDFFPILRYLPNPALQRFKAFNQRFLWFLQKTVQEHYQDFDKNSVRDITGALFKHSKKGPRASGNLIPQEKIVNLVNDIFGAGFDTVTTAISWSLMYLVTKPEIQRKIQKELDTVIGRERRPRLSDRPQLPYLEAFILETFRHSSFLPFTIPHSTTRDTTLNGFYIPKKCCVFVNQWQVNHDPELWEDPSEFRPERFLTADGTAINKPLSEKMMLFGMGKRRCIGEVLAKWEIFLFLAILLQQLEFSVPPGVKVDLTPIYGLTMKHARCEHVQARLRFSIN
Chain of Lysosomal acid glucosylceramidase (Homo sapiens) (P04062 whole entry, looked up): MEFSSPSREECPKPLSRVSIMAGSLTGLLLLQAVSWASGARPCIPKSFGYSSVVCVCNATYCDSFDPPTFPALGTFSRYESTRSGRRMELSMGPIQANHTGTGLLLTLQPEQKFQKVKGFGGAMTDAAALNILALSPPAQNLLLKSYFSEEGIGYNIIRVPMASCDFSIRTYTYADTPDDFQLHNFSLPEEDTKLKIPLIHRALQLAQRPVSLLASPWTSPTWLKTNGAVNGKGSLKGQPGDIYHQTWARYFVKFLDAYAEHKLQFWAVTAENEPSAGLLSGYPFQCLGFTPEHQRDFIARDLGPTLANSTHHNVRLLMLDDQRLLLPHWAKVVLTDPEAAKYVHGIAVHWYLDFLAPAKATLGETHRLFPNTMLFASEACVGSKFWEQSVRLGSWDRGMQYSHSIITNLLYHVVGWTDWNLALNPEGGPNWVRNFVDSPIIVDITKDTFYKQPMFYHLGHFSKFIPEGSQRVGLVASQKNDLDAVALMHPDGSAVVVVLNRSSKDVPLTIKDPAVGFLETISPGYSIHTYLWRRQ
Chain of 3',5'-cyclic-AMP phosphodiesterase 4B (Homo sapiens) (Q07343 whole entry, looked up): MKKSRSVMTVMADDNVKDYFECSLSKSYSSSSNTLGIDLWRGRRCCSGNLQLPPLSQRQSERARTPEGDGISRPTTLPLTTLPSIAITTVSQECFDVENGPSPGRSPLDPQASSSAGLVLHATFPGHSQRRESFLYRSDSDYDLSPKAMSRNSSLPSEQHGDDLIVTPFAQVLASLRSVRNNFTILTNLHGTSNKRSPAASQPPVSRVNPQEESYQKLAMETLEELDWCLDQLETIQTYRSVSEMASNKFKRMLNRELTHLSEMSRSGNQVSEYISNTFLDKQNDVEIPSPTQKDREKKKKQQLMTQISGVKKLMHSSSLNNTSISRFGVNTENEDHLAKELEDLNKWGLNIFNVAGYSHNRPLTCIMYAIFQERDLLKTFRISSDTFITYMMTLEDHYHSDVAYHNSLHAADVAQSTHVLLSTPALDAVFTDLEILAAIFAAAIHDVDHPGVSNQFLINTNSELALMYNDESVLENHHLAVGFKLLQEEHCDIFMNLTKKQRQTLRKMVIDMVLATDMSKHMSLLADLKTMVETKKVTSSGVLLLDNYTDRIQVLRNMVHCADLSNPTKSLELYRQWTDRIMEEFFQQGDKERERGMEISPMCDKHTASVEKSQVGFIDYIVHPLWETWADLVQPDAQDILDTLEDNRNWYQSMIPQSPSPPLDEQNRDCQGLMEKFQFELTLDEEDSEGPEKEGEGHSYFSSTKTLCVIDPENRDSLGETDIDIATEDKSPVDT
Chain of Ubiquitin carboxyl-terminal hydrolase 1 (Homo sapiens) (O94782 whole entry, looked up): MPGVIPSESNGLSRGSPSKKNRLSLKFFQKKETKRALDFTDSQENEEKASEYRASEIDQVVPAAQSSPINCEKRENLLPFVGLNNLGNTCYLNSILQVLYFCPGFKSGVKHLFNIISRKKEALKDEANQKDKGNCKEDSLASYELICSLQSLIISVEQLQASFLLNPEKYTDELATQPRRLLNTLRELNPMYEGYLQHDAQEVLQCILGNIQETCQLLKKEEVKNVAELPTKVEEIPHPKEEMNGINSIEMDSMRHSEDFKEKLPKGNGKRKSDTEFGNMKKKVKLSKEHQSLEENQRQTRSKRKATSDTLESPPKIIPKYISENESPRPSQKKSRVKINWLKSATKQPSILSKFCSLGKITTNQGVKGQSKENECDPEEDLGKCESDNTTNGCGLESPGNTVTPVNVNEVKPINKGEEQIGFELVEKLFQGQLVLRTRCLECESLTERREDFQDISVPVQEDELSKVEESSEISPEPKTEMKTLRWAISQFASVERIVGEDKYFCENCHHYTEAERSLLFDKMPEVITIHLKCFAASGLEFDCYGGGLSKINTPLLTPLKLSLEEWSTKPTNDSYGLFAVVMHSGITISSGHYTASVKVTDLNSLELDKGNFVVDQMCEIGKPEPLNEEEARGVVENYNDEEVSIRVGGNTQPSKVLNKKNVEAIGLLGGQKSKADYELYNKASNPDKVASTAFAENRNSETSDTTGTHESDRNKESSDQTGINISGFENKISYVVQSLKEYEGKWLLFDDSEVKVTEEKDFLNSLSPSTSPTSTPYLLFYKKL
Chain of Cytochrome P450 3A4 (Homo sapiens) (P08684 whole entry, looked up): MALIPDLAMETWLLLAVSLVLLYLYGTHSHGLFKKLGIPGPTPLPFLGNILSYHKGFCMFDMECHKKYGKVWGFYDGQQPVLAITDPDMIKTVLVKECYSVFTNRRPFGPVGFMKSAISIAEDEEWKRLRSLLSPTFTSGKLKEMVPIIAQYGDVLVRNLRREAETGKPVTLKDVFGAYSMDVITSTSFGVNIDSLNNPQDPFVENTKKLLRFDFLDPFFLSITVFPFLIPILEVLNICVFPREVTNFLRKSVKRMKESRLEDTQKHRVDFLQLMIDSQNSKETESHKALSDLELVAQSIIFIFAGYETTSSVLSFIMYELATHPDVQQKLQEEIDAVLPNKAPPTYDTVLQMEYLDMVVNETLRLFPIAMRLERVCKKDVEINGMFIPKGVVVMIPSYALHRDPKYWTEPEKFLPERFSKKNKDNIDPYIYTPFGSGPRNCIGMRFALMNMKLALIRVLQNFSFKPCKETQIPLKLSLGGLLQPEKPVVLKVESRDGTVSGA

O=C(c1ccco1)N1CCC2(CC1)CCN(c1ncccn1)CC2
18.4%: max response [8, 18]
inactive: Potency [1] > 11.4 µM | activity change, negative = inhibition [2] -7.74% | activity change, negative = inhibition [3] -8.3% | activity, negative = inhibition [4] -7.06% | Potency [5] > 46 µM | outcome [6] | Potency [7] | activity change, negative = inhibition [8] 5.72% | Potency [9]
9.29%: max response [8, 17]

O=C(Nc1cccc(F)c1)N1CC[C@@]2(CCCNC2)C1
inactive: Potency [1] > 11.4 µM | activity change, negative = inhibition [2] 2.44% | Potency [10] | activity, negative = inhibition [4] -0.756% | Potency [5] > 46 µM | outcome [6] | Potency [7] | Potency [11] | activation [12] 0.832% | activity change, negative = inhibition [8] 3.99% | Potency [9]
-1.25%: max response [8, 17]
6.61%: max response [8, 18]

CS(=O)(=O)Nc1cccc(-c2nccc(NCc3ccccc3)n2)c1
-0.959%: max response [8, 17]
4.33%: max response [8, 18]
inactive: Potency [1] > 11.4 µM | activity change, negative = inhibition [2] -20% | activity change, negative = inhibition [3] -4.2% | activity, negative = inhibition [4] -11.8% | Potency [13] > 46 µM | Potency [5] > 46 µM | outcome [6] | Potency [7] | outcome [14] | outcome [15] | activity change, negative = inhibition [8] 6.93% | Potency [16] | Potency [9]

O=C(c1cnccn1)N1CCC2(CC1)CN(c1ccncc1)C2
-18.2%: max response [8, 17]
inactive: Potency [1] > 11.4 µM | activity change, negative = inhibition [2] 4.42% | Potency [10] | activity, negative = inhibition [4] 2.09% | Potency [5] > 46 µM | activity change, negative = inhibition [8] -0.9% | Potency [9]
-17.9%: max response [8, 18]

CS(=O)(=O)N1CCC2(CC1)CN(C(=O)Nc1ccccc1)C2
inactive: Potency [1] > 11.4 µM | activity change, negative = inhibition [2] -5.74% | Potency [10] | activity, negative = inhibition [4] 8.65% | Potency [5] > 46 µM | outcome [6] | Potency [7] | activity change, negative = inhibition [8] 4.59% | Potency [9]
16.7%: max response [8, 18]
6.27%: max response [8, 17]
